For some assays here: Measured potencies and affinities stand elsewhere.
What was measured:
Parameters in all cases: scale not given: direction of the effect not stated beside the values
[1] = molecular target: Protein translocase subunit SecA (Escherichia coli (strain K12)) (UniProt P10408); assay: Assay to Identify E. coli SecA ATPase Inhibitors; format: functional; conditions: 30 µM
[2] = molecular target: T1, Ubiquitin-activating enzyme e1, putative (Leishmania donovani (strain BPK282A1)) (UniProt E9BSI1); assay: Leishmania donovani Ubiquitin Activating Enzyme (LdE1); format: functional; conditions: 30 µM
T1 sequence (whole entry): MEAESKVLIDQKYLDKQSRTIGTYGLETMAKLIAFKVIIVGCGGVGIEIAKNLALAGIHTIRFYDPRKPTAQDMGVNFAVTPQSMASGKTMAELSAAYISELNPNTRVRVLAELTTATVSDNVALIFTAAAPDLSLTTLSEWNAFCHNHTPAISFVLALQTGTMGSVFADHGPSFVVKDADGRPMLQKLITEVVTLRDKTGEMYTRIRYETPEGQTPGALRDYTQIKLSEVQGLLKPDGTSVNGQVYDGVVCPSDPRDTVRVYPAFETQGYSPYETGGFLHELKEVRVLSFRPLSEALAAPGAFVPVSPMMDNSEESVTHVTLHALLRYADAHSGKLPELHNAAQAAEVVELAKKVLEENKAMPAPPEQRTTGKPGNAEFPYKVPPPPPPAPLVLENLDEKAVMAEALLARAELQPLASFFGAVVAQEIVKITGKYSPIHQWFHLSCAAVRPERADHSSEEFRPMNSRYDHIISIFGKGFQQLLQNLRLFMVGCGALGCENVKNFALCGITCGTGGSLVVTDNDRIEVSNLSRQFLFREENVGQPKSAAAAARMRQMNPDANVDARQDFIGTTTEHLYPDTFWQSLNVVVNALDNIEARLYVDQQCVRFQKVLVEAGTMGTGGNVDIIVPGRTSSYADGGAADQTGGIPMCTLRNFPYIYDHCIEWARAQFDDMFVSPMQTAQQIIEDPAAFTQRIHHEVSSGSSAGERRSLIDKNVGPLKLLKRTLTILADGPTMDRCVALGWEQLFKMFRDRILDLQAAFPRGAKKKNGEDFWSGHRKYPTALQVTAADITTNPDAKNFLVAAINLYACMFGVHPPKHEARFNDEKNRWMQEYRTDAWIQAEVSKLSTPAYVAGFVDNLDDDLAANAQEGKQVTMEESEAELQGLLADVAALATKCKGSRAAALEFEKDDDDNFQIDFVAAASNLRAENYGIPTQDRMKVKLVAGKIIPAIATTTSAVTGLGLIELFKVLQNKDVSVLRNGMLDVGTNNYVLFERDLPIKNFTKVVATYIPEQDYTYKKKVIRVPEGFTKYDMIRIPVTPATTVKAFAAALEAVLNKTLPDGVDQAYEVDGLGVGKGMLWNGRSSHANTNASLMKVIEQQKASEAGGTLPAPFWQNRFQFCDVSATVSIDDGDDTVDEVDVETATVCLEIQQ

[3] = molecular target: AMP-activated protein kinase, AMPK (Homo sapiens) (UniProt P54646+O43741+P54619+Q9UGJ0+Q9Y478+Q13131+Q9UGI9); assay: AMP-dependent Kinase enzyme assay. An in vitro enzyme assay that detects ADP turnover that is directly proportional to AMPK activity. This uses naive AMPK that is activated during the assay with MK-8722; format: functional; conditions: 30 µM
[4] = molecular target: Sialic acid-binding Ig-like lectin 9 (Homo sapiens) (UniProt Q9Y336); assay: Hs-Siglec9 ALPHAscreen SOP 20170721; conditions: 10 µM
Chain of Sialic acid-binding Ig-like lectin 9 (Homo sapiens) (Q9Y336 whole entry): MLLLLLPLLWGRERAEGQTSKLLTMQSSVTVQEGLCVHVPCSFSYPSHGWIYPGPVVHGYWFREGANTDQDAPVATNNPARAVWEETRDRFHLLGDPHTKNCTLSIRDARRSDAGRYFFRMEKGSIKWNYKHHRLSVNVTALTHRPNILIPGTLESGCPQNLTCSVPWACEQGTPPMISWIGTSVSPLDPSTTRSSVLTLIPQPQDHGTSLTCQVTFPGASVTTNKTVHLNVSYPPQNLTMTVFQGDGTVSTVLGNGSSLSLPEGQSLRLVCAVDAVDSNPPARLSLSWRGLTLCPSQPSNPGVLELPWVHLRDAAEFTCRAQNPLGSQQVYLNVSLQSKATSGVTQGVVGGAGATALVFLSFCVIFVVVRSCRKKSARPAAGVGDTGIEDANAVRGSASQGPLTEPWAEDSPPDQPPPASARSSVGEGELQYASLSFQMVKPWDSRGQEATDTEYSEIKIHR

Trypanosoma cruzi = assay: Trypanosoma cruzi phosphomannomutase and mannose-1-phosphate guanylyltransferase assay; format: functional; conditions: 10 µM
[5] = molecular target: T2, Arginase-2, mitochondrial (Homo sapiens) (UniProt P78540); assay: in vitro enzyme assay to detect the production of urea directly proportional to the activity of Arginase II; format: functional; conditions: 33.3 µM; note: in the data most compounds retested in dose-response had high values
T2 sequence (whole entry): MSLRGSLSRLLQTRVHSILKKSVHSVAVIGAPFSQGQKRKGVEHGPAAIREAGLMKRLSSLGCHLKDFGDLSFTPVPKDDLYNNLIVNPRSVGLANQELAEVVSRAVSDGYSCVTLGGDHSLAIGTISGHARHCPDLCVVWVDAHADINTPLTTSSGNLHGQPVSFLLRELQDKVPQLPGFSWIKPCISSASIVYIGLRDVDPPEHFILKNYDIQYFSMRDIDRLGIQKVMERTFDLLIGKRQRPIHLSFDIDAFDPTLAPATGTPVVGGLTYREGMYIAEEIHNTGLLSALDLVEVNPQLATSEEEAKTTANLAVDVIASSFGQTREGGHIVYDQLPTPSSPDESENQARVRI

[6] = molecular target: T3, Proteasome subunit beta (Trypanosoma cruzi) (UniProt O96673); assay: Trypanosoma cruzi proteasome chymotrypsin-like activity (TcProtChymo) assay.; note: in the data most compounds retested in dose-response had high values; format: functional; conditions: 9.37 µM
T3 sequence (whole entry): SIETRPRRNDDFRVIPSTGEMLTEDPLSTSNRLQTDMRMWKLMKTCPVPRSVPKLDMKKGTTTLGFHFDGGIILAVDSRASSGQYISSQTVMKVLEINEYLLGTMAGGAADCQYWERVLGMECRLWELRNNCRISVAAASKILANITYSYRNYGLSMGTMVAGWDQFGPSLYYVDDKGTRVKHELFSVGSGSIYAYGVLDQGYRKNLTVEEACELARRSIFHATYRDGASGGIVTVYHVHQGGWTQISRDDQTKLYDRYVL

Homo sapiens = species: Homo sapiens; assay: To identify inhibition of the IFN signalling (Jak-Stat) pathway via expression of an eGFP reporter gene under the control of an IFN-stimulated response element (ISRE) containing MxA promoter.; format: functional; conditions: 30 µM
[7] = molecular target: T4, Tyrosyl-tRNA synthetase, putative (Trypanosoma cruzi (strain CL Brener)) (UniProt Q4DSP6); assay: Trypanosoma cruzi tyrosyl tRNA synthetase (TcYRS) _High Tyrosine SOP; format: functional; conditions: 30 µM; note: in the data most compounds retested in dose-response had high values
T4 sequence (whole entry): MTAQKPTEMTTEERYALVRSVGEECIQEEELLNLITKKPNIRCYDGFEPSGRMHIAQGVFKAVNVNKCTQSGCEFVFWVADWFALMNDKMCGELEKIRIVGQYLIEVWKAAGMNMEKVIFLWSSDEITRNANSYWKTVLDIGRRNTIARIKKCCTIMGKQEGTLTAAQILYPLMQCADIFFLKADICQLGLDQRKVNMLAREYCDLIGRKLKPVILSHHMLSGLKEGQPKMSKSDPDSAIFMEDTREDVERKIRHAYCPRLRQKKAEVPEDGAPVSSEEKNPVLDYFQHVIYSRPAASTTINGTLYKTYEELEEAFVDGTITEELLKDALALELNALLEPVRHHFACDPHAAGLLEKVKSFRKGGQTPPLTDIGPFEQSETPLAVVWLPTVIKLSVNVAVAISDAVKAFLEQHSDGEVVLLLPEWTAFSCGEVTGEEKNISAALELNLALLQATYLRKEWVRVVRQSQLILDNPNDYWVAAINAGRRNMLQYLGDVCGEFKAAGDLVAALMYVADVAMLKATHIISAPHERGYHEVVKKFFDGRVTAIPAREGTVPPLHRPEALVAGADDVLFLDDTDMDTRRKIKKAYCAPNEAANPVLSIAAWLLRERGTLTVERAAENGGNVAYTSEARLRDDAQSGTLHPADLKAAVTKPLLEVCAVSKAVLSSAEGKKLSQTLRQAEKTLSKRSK

[8] = molecular target: T4, Tyrosyl-tRNA synthetase, putative (Trypanosoma cruzi (strain CL Brener)); assay: Trypanosoma cruzi tyrosyl tRNA synthetase (TcYRS) SOP; format: functional; conditions: 30 µM
[9] = molecular target: Chromo domain-containing protein 1 (Saccharomyces cerevisiae (strain ATCC 204508 / S288c) (Baker's yeast)) (UniProt P32657); assay: ScCHD-1 Enzyme Inhibition Assay; format: functional; conditions: 30 µM; note: in the data most compounds retested in dose-response had high values
Chain of Chromo domain-containing protein 1 (Saccharomyces cerevisiae (strain ATCC 204508 / S288c) (Baker's yeast)) (P32657 whole entry, the tested form may be a part): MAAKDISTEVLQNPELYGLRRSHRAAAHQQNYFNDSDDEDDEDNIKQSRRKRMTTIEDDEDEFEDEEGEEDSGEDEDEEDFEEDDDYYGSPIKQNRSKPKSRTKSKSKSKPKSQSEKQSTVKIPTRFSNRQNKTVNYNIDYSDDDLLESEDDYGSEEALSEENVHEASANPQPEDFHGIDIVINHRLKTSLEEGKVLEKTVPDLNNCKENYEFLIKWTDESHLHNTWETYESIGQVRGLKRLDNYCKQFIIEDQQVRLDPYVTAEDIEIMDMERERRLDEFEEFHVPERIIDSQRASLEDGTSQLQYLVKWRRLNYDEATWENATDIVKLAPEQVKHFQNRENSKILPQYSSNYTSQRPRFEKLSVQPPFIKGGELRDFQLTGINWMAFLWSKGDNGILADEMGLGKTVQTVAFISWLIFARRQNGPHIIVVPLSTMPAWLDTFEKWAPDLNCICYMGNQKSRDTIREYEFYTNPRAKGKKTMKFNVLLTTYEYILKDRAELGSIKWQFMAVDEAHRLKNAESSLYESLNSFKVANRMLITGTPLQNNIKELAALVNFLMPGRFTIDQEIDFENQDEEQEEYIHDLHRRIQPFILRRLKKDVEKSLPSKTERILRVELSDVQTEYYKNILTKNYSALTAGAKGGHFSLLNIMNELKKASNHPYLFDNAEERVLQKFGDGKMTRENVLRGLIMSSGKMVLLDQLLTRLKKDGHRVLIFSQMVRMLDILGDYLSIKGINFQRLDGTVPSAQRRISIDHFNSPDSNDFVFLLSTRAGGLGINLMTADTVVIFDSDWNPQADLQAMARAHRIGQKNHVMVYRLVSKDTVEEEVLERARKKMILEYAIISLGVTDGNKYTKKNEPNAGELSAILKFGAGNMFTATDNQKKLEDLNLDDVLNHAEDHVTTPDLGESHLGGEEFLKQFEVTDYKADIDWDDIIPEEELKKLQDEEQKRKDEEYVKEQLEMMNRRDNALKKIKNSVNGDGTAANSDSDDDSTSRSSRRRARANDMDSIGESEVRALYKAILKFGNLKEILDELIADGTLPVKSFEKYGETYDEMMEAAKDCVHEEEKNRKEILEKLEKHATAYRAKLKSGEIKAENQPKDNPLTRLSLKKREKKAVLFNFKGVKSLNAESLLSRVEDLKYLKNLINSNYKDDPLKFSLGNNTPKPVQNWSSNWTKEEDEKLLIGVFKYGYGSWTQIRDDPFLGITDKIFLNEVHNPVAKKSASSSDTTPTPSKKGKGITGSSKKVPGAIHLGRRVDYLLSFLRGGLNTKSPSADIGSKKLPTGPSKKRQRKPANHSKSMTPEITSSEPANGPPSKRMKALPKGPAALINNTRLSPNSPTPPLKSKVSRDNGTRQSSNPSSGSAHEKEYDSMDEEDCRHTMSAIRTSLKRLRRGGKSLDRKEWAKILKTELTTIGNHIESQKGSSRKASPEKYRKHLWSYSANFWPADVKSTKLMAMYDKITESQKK

Chain of Protein translocase subunit SecA (Escherichia coli (strain K12)) (P10408 whole entry): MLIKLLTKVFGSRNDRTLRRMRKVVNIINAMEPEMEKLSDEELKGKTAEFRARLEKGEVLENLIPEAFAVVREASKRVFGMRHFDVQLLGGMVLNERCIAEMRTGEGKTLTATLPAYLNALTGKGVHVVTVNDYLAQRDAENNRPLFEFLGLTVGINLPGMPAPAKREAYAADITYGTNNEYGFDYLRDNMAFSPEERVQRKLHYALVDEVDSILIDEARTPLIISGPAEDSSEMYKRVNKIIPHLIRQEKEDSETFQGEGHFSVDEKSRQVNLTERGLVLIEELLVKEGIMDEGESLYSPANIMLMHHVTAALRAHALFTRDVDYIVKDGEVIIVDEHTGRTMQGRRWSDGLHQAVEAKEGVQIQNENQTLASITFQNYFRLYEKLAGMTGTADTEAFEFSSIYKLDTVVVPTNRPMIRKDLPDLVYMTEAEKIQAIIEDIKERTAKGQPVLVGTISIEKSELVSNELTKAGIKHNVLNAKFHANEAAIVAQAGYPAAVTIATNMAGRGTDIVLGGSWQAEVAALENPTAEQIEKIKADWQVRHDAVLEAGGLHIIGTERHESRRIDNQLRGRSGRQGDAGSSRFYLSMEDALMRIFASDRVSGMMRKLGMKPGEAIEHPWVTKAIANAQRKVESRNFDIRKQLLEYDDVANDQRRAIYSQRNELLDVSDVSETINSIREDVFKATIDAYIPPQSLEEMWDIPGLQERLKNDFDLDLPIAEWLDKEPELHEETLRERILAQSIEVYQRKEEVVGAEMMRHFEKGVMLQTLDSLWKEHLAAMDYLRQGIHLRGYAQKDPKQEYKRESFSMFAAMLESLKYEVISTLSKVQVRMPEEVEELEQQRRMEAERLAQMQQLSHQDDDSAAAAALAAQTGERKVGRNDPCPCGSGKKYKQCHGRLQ

Structure (SMILES)	Percent Effect [1] [%]	Percent Effect [2] [%]	Percent Effect [3] [%]	Percent Effect [4] [%]	Percent Effect (Trypanosoma cruzi) [%]	Percent Effect [5] [%]	Percent Effect [6] [%]	Percent Effect (Homo sapiens) [%]	Percent Effect [7] [%]	Percent Effect [8] [%]	Percent Effect [9] [%]
COc1ccc(-c2nc(CN3CCN(CCO)CC3)co2)cc1	-2.39	20.8	-11.9	-1.67	8.8	4.98	15.2	29	5.83	24.4	-9.19
CCc1nc(CN(C(C)=O)C2CCN(CCc3cnn(C)c3)C2)no1 (configuration not stated)	-2.36	27.9	-1.95	-9.07	-0.85	3.04	0.901	22.4	-19.2	16.5	-7.18
COC(=O)c1ccoc1COC(=O)CCc1ccc(OC)c(OC)c1	-0.0167	-5.26	11.1	1.57	-3.99	0	13.7	-9.69	0	-20.8	1.64
CCn1cnnc1C1CCN(C(=O)c2cnc3ccccc3n2)CC1	-1.53	5.26	5.47	3.25	5.75	-11.8	13.7	-15.4	0	2.6	1.06
O=C(NCc1cc[nH]n1)N1CCN(c2ccccc2Cl)CC1	-5	23.7	-1.65	3.62	1.96	-0.719	14.1	15.6	7.39	18.5	-10.1
O=S(=O)(NC1=NCN(CCc2cccs2)CN1)c1ccc(F)cc1	1.07	4	3.26	4.09	-4.91	-7.57	14.1	-6.32	5.29	10.3	-10.7
Cc1ncc2c(n1)CCN(C(=O)Cc1c(C)noc1C)C2	-8.55	13.2	-4.54	7.88	9.62	-1.44	8.21	-0.465	9.36	18.5	-7.72
O=S(=O)(CCNCc1cccc2c1OCCO2)N1CCOCC1	0.589	10.8	-8.76	1	-0.965	-0.476	9.14	24.3	5.82	4.88	-2.36
O=C(c1cccn1Cc1cccs1)N1CCCC1Cn1cccn1 (configuration not stated)	-1.97	-23.7	-2.11	10.5	8.68	-4.68	8.38	-4.07	0.493	6.17	3.37
CC(NC(N)=O)C(=O)N(C)CCCc1cc(-c2ccccc2)no1 (configuration not stated)	-3.18	2.7	7.96	-4.86	-10.1	-1.29	9.34	25	3.96	6.1	0.208
O=C1CN(Cc2nnc(-c3ccc(Br)cc3)o2)CCN1	0.69	18.1	-9.97	2.35	2.04	-1.77	15.6	11.5	2.1	2.56	-3.39
CCCC(NC(=O)c1ccc(OC)cc1F)c1nnn[nH]1 (configuration not stated)	-2.26	5.33	-8.28	11.5	5.16	17.2	9.24	-13.2	4.92	8.64	-4.91
CN(C)C(=O)c1ccc2c(c1)N(C)C(CC(=O)NCc1ccno1)CO2 (configuration not stated)	-0.872	6.94	-9.68	0.254	1.85	15	20.7	18.1	7.37	10.3	-2.72
COc1cccc(S(=O)(=O)NC(=O)COc2c(C)cccc2C)c1	-5.17	7.79	-10.1	-4.14	-2.81	2.13	6.08	10.3	0	12.2	-4.1
Cc1nc[nH]c1CN1C[C@@H]2CC[C@H](C1)N(C(=O)CCNS(C)(=O)=O)C2	-4.5	-1.39	-15.6	26.7	4.57	17.7	3.33	-7.69	5.26	7.69	-4.5
CCc1n[nH]c(C2CN(C(=O)c3cnns3)CCO2)n1 (configuration not stated)	-3.59	0	2.14	-2.18	-4.63	-19	2.7	15.6	1.48	-3.8	-1.39
Cc1cnccc1N1CCCN(C(=O)CCCc2cn[nH]c2)CC1	-2.89	11	-5.34	18.3	3.92	-1.36	-1.06	4.4	1.07	7.5	-3.49
CN(CC(=O)N1CCN(c2ccccc2F)CC1)c1cnccn1	-1.13	16.2	-1.85	4.66	-0.0929	-5.73	6.82	12.1	5.94	15.8	-7.13
CC(C)c1noc(CCCC(=O)N2CCN(Cc3ccncc3)CC2)n1	-2.42	22.8	-9.61	-9.55	3.87	-6.84	12.2	11.6	5.42	21.5	-6.65
COCCn1ccc(NC(=O)Nc2cccnc2)n1	-2.55	0	3.19	3.76	2.82	-7.1	15.6	21.2	3.19	7.79	-6.3
CC(C)c1nc(C2CCCN2Cc2ccno2)no1 (configuration not stated)	-2.76	-2.6	-0.797	8.93	-2.81	2.13	-1.52	14.5	2.91	-2.44	4.2
COCCN(C)CCN1CC2(CCN(C(=O)C3CCOC3)CC2)OC1=O (configuration not stated)	-4.65	18.2	9.58	7.65	5.21	-12.4	23.1	6.21	7.53	18.5	-7.01

From ChEMBL document CHEMBL3988442, “University of Dundee, Small-Polar-MMV Screening Library” (2021)
